Assay results: PubChem BioAssay (NCI)
Compounds without any hit were thinned out: in the full panel of roughly 83,000, 20% have a hit.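 How to read the values: 0–100, growth inhibition (40 = 60% inhibited); 0, no net growth; -100 to 0, cell death (-40 = 40% of starting cells died; -100 = all dead).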 The source made the active and inactive calls. Rule for the calls: active = growth percent below 10; inactive = the rest.

Legend:
Experiment in all cases: NCI-60 one-dose screen, 48 h (100 = growth as untreated, 0 = no growth, -100 = all killed)
Settings in all cases: 10 µM unless noted
[1] = test system: DU-145 prostate
[2] = test system: K-562 leukemia
[3] = test system: MDA-MB-231 breast
[4] = test system: RXF 393 renal
[5] = test system: SF-268 CNS
[6] = test system: SF-295 CNS
[7] = test system: SF-539 CNS
[8] = test system: M14 melanoma
[9] = test system: MALME-3M melanoma

Measured: growth

COc1cnc2c(c1)C(=O)c1c-2n(CCCN2CCC(O)CC2)c(=O)c2cc(Cl)ccc12
inactive: [1] 22.8% | [4] 28.2% | [5] 34.7% | [6] 17.8% | [7] 14.7% | [8] 30.9%
active: [2] -38.7% | [3] -28.4%

Nc1cc2c(cc1Br)-c1c(C(=O)O)cccc1C2O (stereo not drawn)
inactive: [1] 110% | [9] 98.2% | [3] 98.3% | [5] 115% | [6] 118% | [7] 98.6% | [8] 98.9%

CCN(CC)Cc1cc(Nc2cc(C(F)(F)F)c(C#N)c3nc4ccccc4n23)ccc1O
inactive: [1] 25.1% | [2] 11.3% | [5] 26.7% | [8] 24.3%
active: [3] -8.6% | [4] 0.263% | [6] 5.79% | [7] 5.91%

CC(=Nc1ccccc1)C1=C(O)C(Cc2ccccc2)NC1=O (stereo not drawn)
active: [1] -31.5% | [3] -1.28% | [6] -19.1% | [7] -33.8% | [8] -16.6%
inactive: [9] 58.6% | [5] 14.1%

CCc1nc2cc(/C=C/C(=O)NO)ccc2c(=O)n1CCc1ccc(OC)cc1
active: [1] 7.21% | [2] 8.06% | [4] -25%
inactive: [3] 16.8% | [5] 26.4% | [6] 21.3% | [7] 26.5% | [8] 16.3%

COC(=O)c1[nH]cnc1/N=N/N(C)CCO
inactive: [1] 110% | [9] 119% | [3] 118% | [5] 93% | [6] 112% | [7] 95% | [8] 101%

O=C(Nc1ccc(C(=O)Nc2ccc(C3=NCCCN3)cc2)cc1)Nc1ccc(C2=NCCCN2)cc1
inactive: [1] 96.1% | [9] 69.5% | [3] 92.4% | [5] 110% | [6] 85.3% | [7] 87.2% | [8] 87%

Oc1ccc(/C=N/Nc2nnc(N/N=C/c3ccc(O)cc3O)c3ccccc23)c(O)c1
active: [1] -24.3% | [9] -5.87% | [3] -13.6% | [5] -5.14% | [6] -38.1% | [7] -42.1% | [8] -52.7%

CCc1ccc(/C=C/c2ccc(O)c3ncccc23)[n+](C)c1
inactive: [1] 42.8% | [9] 63.5% | [3] 90.9% | [5] 47.7% | [6] 58.5% | [7] 62.7% | [8] 47.6%

CC1CCC(n2cnc3c(Cl)ncnc32)O1 (stereo not drawn)
inactive: [1] 112% | [9] 88.5% | [3] 105% | [5] 105% | [6] 95.5% | [7] 97.5% | [8] 93.8%

O=C(Nc1ccc(C2=NCCCN2)cc1)c1ccc(C(=O)Nc2ccc(C3=NCCCN3)cc2)nc1
inactive: [1] 122% | [9] 117% | [3] 104% | [5] 106% | [6] 110% | [7] 104% | [8] 102%

CC(=O)OCCC/C(=C\c1ccc2ccccc2c1)[N+](=O)[O-]
inactive: [6] 18%
active: [1] -93.6% | [9] -53.5% | [3] -58.8% | [5] -74.2% | [7] -99% | [8] -70.9%

O=CC(OC(=O)c1ccccc1)C(OC(=O)c1ccccc1)C(COC(c1ccccc1)(c1ccccc1)c1ccccc1)OC(=O)c1ccccc1 (stereo not drawn)
inactive: [1] 86% | [9] 67.9% | [3] 48.4% | [5] 38.5% | [6] 93.5% | [7] 76.5% | [8] 53.4%

CC1(O)CCC(Nc2cc(-c3ccc(C(F)(F)F)cc3)c(C#N)c3nc4ccccc4n23)CC1 (stereo not drawn)
inactive: [1] 67.8% | [2] 73.1% | [3] 50.4% | [4] 53.2% | [5] 64.5% | [6] 51.9% | [7] 63.4% | [8] 91.2%

COc1cc(OC)c(C(=O)/C=C/c2cc3c(cc2OCc2ccccc2)OC(C)(C)CC3)cc1CC=C(C)C
inactive: [1] 51.9% | [9] 77.8% | [3] 52.4% | [5] 49.1% | [6] 66.9% | [7] 79.4% | [8] 68.2%

Cc1ccc(-c2nc3ccc(Cl)cn3c2NC2CCCCC2)o1
inactive: [1] 104% | [2] 74.5% | [3] 84.7% | [4] 83.1% | [5] 80% | [6] 91.3% | [7] 95.4% | [8] 101%

Nc1nc(=S)c2ncn(C3OC(COC(=O)c4ccc(Cl)cc4)C(OC(=O)c4ccc(Cl)cc4)C3OC(=O)c3ccc(Cl)cc3)c2[nH]1 (stereo not drawn)
inactive: [1] 105% | [9] 102% | [3] 88% | [5] 90.4% | [6] 114% | [7] 89.9% | [8] 99.4%

COC(=O)[C@@H](C)CNS(=O)(=O)N(c1cc(C(F)(F)F)cc(C(F)(F)F)c1)C1CCN(Cc2ccc(F)cc2)CC1
inactive: [1] 92.9% | [9] 43.8% | [3] 71% | [5] 84.4% | [6] 81.1% | [7] 73.5% | [8] 58.5%

COc1cnc2c(c1)C(=O)c1c-2n(CCCn2ccnc2)c(=O)c2cc(Cl)ccc12
active: [1] 2.01% | [2] 5.92% | [4] -33.6% | [6] 0.124% | [7] -11.6% | [8] -2.18%
inactive: [3] 55.2% | [5] 21.9%

CCc1nc2ccc(Cc3ccc(C(=O)NO)cc3)cc2c(=O)n1CCc1ccccc1
active: [1] 2.78% | [2] 1.5% | [3] -24% | [4] -66.6% | [5] -48.5% | [6] -79.1% | [7] -43.1% | [8] -63.8%

COc1cnc2c(c1)C(=O)c1c-2n(CCCN2CCC(N)CC2)c(=O)c2cc([N+](=O)[O-])ccc12
inactive: [1] 13.2% | [2] 49.2% | [3] 57.9% | [4] 64.4% | [5] 50% | [6] 24.2% | [7] 70.3% | [8] 52.9%

CC(=O)Oc1ccccc1C(=O)N=C1[Se]CCN1C(=O)c1ccccc1OC(C)=O
active: [1] -44.2% | [2] 8.83% | [3] -22.2% | [4] -72.5% | [5] -77.1% | [6] -67.6% | [7] -79.4% | [8] -57.7%
